# Test results published in the supplement of paper PMC6897291.
# Tested on: U-2932
# Assay: growth inhibition by drug alone (1 - RLU/untreated control) (fraction); higher = stronger inhibition
# Conditions: 177Lu-lilotomab satetraxetan 0 ug/ml
# Procedure: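 U-2932 ABC-DLBCL cells were pretreated or not for 18 h with 1 ug/ml 177Lu-lilotomab satetraxetan (600 MBq/mg), washed and seeded (3000 cells/well) on 384-well plates pre-printed with the Selleck Cambridge Cancer Compound library. Viability was read by RealTime-Glo luminescence on days 3-6 after seeding. Effect = 1 - RLU/mean RLU of the 48 untreated no-drug control wells per plate; Bliss score = (M-E)/(1-Fa), with E the expected Bliss-additive effect.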
Compound,"growth inhibition by drug alone (10 nM, time (day): 3)","growth inhibition by drug alone (10 nM, time (day): 4)","growth inhibition by drug alone (10 nM, time (day): 5)","growth inhibition by drug alone (10 nM, time (day): 6)","growth inhibition by drug alone (1000 nM, time (day): 3)","growth inhibition by drug alone (1000 nM, time (day): 4)","growth inhibition by drug alone (1000 nM, time (day): 5)","growth inhibition by drug alone (1000 nM, time (day): 6)"
Cn1nnc2c(C(N)=O)ncn2c1=O [Temozolomide],0.0892,0.0648,-0.0333,-0.0967,-0.0354,0.0378,-0.0162,-0.101
COc1cc(Nc2ncc(F)c(Nc3ccc4c(n3)N(COP(=O)(O)O)C(=O)C(C)(C)O4)n2)cc(OC)c1OC,-0.000834,-0.000602,0.00162,0.0946,0.00804,-0.00449,-0.047,-0.0248
COc1c(C)c2c(c(O)c1C/C=C(\C)CCC(=O)O)C(=O)OC2 [Mycophenolic (Mycophenolate)],0.183,0.162,0.104,0.147,0.779,0.83,0.78,0.716
COc1cc2ncnc(Nc3ccc(F)c(Cl)c3)c2cc1NC(=O)/C=C/CN1CCCCC1,-0.101,-0.0931,-0.078,0.0128,-0.222,-0.156,-0.164,-0.0283
COc1c(C)c2c(c(O)c1C/C=C(\C)CCC(=O)OCCN1CCOCC1)C(=O)OC2 [Mycophenolate mofetil (CellCept)],0.0454,0.0504,-0.00114,-0.00474,0.727,0.792,0.743,0.673
